Most compounds without a hit are left out; they make up all but 5.2% or so of the library.
Tau fluor counter: counter-screen for tau fibril formation inhibitors. tau K18 P301L Alexa594 fluorescence, heparin fibrillization. Potency, µM (titrated, usually from 57.7 µM), without a hit: at the highest dose activity change, negative = decrease. 0.93% of 280,000 active; note: potency is the fitted concentration of half-maximal effect; nearly all actives have a fitted effect of over 55% in size
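Human tau K18 P301L (15 uM unlabeled, 0.24 uM Alexa 594-labeled) in 100 mM sodium acetate pH 7 with 20 uM heparin, 6 hr at 37 C. ThT 30 uM added, 1 hr ambient; Alexa 594 FP and total fluorescence read at 555/632 nm.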
Tau ThT inhib: blocks human tau fibril formation measured by thioflavin T; P10636; recombinant tau K18 P301L, heparin-induced fibrillization, ThT fluorescence; Potency, µM (series often up to 57.4 µM), without a hit: top-dose activity, negative = inhibition, usual class: inhibitors; 2.1% of 270,000 active; AID 1460; note: potency is the fitted concentration of half-maximal effect; nearly all actives have a fitted effect of over 55% in size
Target sequence (P10636 561-689 P618L limits assumed): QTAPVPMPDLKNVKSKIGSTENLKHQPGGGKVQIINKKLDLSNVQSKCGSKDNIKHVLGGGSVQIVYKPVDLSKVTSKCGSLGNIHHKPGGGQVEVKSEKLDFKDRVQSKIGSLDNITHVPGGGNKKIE
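ThT emission at 510 nm, taken 1 hr after adding 30 uM dye, quantifies aggregates formed when 20 uM heparin acts on human tau K18 P301L for 6 hr at 37 C.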
Tau fibril FP: tau fibrillization inhibition (FP); K18 P301L tau heparin fibrillization, Alexa594 FP, 6 h; Potency, µM (top dose mostly 57.7 µM), for inactives: top-dose activity, negative = inhibition, actives largely listed as inhibitors; 0.39% of 280,000 active; AID 1468; note: potency is the fitted concentration of half-maximal effect; nearly all actives have a fitted effect of over 55% in size
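Heparin (20 uM) drove fibril formation of recombinant tau K18 P301L, 15 uM unlabeled with 0.24 uM Alexa 594 label, for 6 hr at 37 C in 100 mM sodium acetate pH 7. Fluorescence polarization (555/632 nm) read 1 hr after 30 uM ThT.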
FBPA coupling cs: coupling enzyme interference in Giardia aldolase counter-screen. activity change, negative = inhibition, % at 58.2 µM, hits read low. coupling enzyme system counterscreen, AmpLite Red fluorescence. 0.67% of 290,000 active; in the data active = activity change below about -30%
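Fluorescence at 525 nm excitation and 598 nm emission measured inhibition of the coupled detection system without aldolase. Compounds (at 57.5 uM final) were preincubated 10 min at room temperature with coupling enzyme reagent before a 20 min substrate/AmpLite Red step.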
Sfp inh: inhibitors of Bacillus subtilis Sfp phosphopantetheinyl transferase | Potency, µM, for inactives: largest response in the series, negative = inhibition, hits mostly inhibitors | Q9F4F7 | Biochemical Sfp PPTase activity, qHTS | 3.5% of 310,000 active;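 note: the enzyme is Sfp with the accession as filed and its product quenches rhodamine fluorescence; potency is the fitted concentration of half-maximal effect; 0% = enzyme reaction without inhibitor and -100% = no enzyme wells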
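Sfp 15 nM + cpd, 15 min RT; start w/ rhodamine-CoA 5 uM, BHQ-2-YbbR 12.5 uM (final); 50 mM Hepes pH 7.6, 10 mM MgCl2, 0.01% NP-40, 0.01% BSA; read 525/598 nm at 0 and 30 min.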
* marks the source's active call; other numbers are inactive results; ? = inconclusive; / = no result given; [ ] = another dose, or the depositor's remark. Unless noted, calls come from the whole dose curve; as a rule, active = well fitted curve in the direction sought with a large enough effect; inconclusive = small, poorly fitted or top-dose-only effect, or another doubt; inactive = no such curve, though single readings can be large; an effect the other way counts as inactive or inconclusive. Unless noted, % is set by controls: 0 for no effect and ±100 for the full control effect.

SMILES | Tau fluor counter | Tau ThT inhib | Tau fibril FP | FBPA coupling cs | Sfp inh
Cc1cc(C)nc(Nc2ccc(N3CCOCC3)cc2)n1 | -13% | ? | 1% | -13 | -29%
Cc1cc(C)c2c(c1)C1C=CCC1C(c1ccc(S(=O)(=O)N3CCOCC3)cc1)N2 (stereo not drawn) | -3% | -1% | 5% | 2 | 40µM*
CCOc1cc(C2CC(=O)Nc3c2c(=O)nc(SCc2cccc(Cl)c2)n3C)ccc1O (stereo not drawn) | -4% | -6% | 1% | / | /
COc1ccc(C)cc1-n1nnc(-c2nc(-c3ccccc3Cl)no2)c1N | ? | 1% | -15% | / | /
C=CCN1C(=O)/C(=C2/Sc3ccccc3N2CCCS(=O)(=O)O)SC1=S | -10% | ? | 1% | 0 | 45µM*
NC(=O)CSc1nc2c(oc3ccccc32)c(=O)n1-c1ccccc1F | 5% | 7% | 2% | / | /
Cc1nc(-c2ccc(S(=O)(=O)N3CCN(c4cc(Cl)ccc4C)CC3)cc2)co1 | -24% | 2% | -5% | / | /
COc1ccc(-c2cc(-c3ccccc3)c(C#N)c(SCC(O)CS(=O)(=O)Cc3ccc(Cl)cc3)n2)cc1 (stereo not drawn) | ? | -6% | ? | / | /
CCN(CC)C(=O)Cn1c(=O)n(CCCCCC(=O)NCc2ccccc2Cl)c(=O)c2sccc21 | 1% | 3% | -7% | / | /
COc1ccc(Nc2c([N+](=O)[O-])ccc3c2=NC2(CCCCC2)N=3)cc1 | ? | 16µM* | ? | -34* | -3%
COc1cc(OC)cc(C(=O)NC(=S)Nc2ccc(Cl)c(C(=O)O)c2)c1 | -3% | -2% | -3% | 8 | -25%
Cc1cc(C(=O)N/N=C/c2cc([N+](=O)[O-])ccc2O)c2ccccc2n1 | 4% | ? | 7% | 7 | -2%
Cc1cc(C)nc(Nc2ccc(N3CCCC3)cc2)n1 | ? | ? | 5% | -6 | 79µM*
CC1=NN(c2ccccc2)C(=O)/C1=C\N(O)c1ccccc1 | / | / | / | -6 | -5%
Cn1ccnc1Sc1ccccc1[N+](=O)[O-] | -8% | -1% | -13% | -1 | -8%
COc1ccc([N+](=O)[O-])cc1/C=N/NC(=O)/C(=C\c1cccs1)NC(=O)c1ccccc1 | -18% | -4% | ? | -42* | 4%
CN(C)CCCCOc1cccc(Br)c1 | -22% | ? | -10% | -4 | 56µM*
C=CCOC(=O)/C=C/NC(=O)/C=C/C=C/CCCCCCCC(C)O (stereo not drawn) | -14%[11.6 µM] | ? | -2%[11.6 µM] | 7 | -6%
COc1ccccc1N1CCN(S(=O)(=O)c2c(C)sc3ncn(CC(=O)Nc4ccc(C(F)(F)F)cc4)c(=O)c23)CC1 | ? | -13% | -12% | / | /
CN1CCc2nc(SCC(=O)Nc3ccc(F)cc3)c(C#N)cc2C1 | ? | 14µM* | -2% | -8 | -20%
CCOC(=O)N1CCc2c(sc3c2C(=O)NC(c2ccc(N(C)C)cc2)N3)C1 (stereo not drawn) | -15% | 0.89µM* | -19% | / | /
Oc1c(C(c2ccccc2)N2CCOCC2)sc2nc(-c3ccco3)nn12 (stereo not drawn) | -6% | -3% | ? | / | /
COc1cc(C2C(C(=O)OC(C)C)=C(C)Nc3[nH]c(=O)[nH]c(=O)c32)ccc1O (stereo not drawn) | -6% | 0% | 6% | -2 | 7%
N#Cc1nc(Nc2ccccc2)nc(NC2CCCCC2)n1 | / | / | / | -4 | /
O=C(Nc1cccc(F)c1)N1CC[C@@]2(CCCNC2)C1 | / | / | / | 3 | ?
SMILES | Tau fluor counter | Tau ThT inhib | Tau fibril FP | FBPA coupling cs | Sfp inh
O=C(N/N=C/c1c[nH]c2ccccc12)c1ccn(Cc2ccc(Cl)cc2Cl)n1 | 13µM*[quencher] | ? | 17% | 1 | 2%
Cc1c(C(C)(C)C)c(C=S)n2ccccc12 | -26% | ? | -8% | -5 | 50µM*
COc1ccc(Cn2c(=O)[nH]c3cc(C(=O)N4CCN(c5cc(Cl)ccc5C)CC4)ccc3c2=O)cc1 | -19% | -8% | -16% | / | /
CCCCCCCCn1ccc(=N)cc1 | 1% | -3% | 5% | 4 | -1%
C1CCCCCC(=NNc2nn[nH]n2)CCCCC1 | -3% | -12% | -13% | -22 | 40µM*
CCc1cc(C(=O)Nc2sc(C)c(CC)c2C#N)no1 | ? | 28µM* | ? | / | /
COc1cc(O)c2c(c1)OC(C)(C)CC2=O | -4% | 4% | -5% | 0 | -12%
CCc1ccc2oc(-c3cc(N)ccc3Cl)nc2c1 | 14µM*[quencher] | ? | 10% | -2 | 4%
COCCn1c(C)cc(C(=O)CSc2nc(C)c(C)c(C)n2)c1C | -14% | -17% | 0% | -8 | 40µM*
C[C@@H]1CC[C@H]2C(=O)O[C@H](CN=[N+]=[N-])CN2[C@@H]1c1ccc(Br)cc1 | -4%[11.6 µM] | -2%[11.5 µM] | -5%[11.6 µM] | 1 | 5%
CCN(CC)CCNC(=O)c1ccc(NC(=O)c2ccccc2-c2ccc(C(F)(F)F)cc2)cc1 | / | / | / | 2 | -10%
COc1cc(OC)c(NC(=O)Nc2cccc(OCc3cc(=O)n4ccccc4n3)c2)cc1Cl | 6.3µM*[quencher] | ? | 8% | / | /
O=[N+]([O-])c1ccc(COc2ccc(-c3[nH]ncc3-c3ccccc3)c(O)c2)cc1 | ? | -6% | ? | 5 | 14%
COc1ccc2cc3c(N)nn(C(=O)Cc4c[nH]c5ccccc45)c3nc2c1 | 20µM*[quencher] | / | 3% | -3 | -14%
c1ccc(CN2CCC(Nc3nc(-c4cccs4)nc4ccccc34)CC2)cc1 | ? | -10% | ? | -8 | 79µM*
O=C(Nc1nc2cc3c(cc2s1)OCO3)c1ccco1 | -25% | / | -8% | 3 | -10%
Cc1ccc(-n2c(-c3nn(C)cc3Cl)n[nH]c2=S)cc1 | 1% | -7% | 3% | 1 | 13µM*
Cc1ccc(C(=O)Nc2nnc(S(=O)(=O)N3CCc4ccccc43)s2)cc1 | -8% | ? | -2% | / | /
O=C(Nc1nc(-c2ccccc2)cs1)c1ccc(N2CCOCC2)c([N+](=O)[O-])c1 | ? | 8.9µM* | 5% | -2 | 6%

Source: PubChem (National Center for Advancing Translational Sciences (NCATS))
